Measurements as given in the supplement of paper PMC3545927.
The other results are listed elsewhere or left out. The true hit rate is not given.

Target: furin, P09958
Test: furin cleavage Z-score vs untreated control; higher = more cleavage, active = 3.5 or more, inactive = 1 or less, 8 variable residues between constant flanks
Protocol: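 Multiplexed peptide-cDNA fusion cleavage assay. 8-mer variable peptides flanked by constant Cys-Ala (N-term) and Ala-Gly-Asn-Ala-Ser-Ala-Ser-Ala (C-term) and conjugated to a cDNA oligonucleotide were bead-immobilised via the N-terminus. They were treated with purified furin at a 1:10 enzyme:substrate ratio in 50 mM HEPES pH 7.5, 1 mM CaCl2, 100 mM NaCl for 7.5, 15 or 30 min. Released cDNA was counted by next-generation sequencing, and log counts versus no-furin controls were lowess-adjusted and converted to robust Z-scores.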

Chain of furin, P09958 (P09958 whole entry): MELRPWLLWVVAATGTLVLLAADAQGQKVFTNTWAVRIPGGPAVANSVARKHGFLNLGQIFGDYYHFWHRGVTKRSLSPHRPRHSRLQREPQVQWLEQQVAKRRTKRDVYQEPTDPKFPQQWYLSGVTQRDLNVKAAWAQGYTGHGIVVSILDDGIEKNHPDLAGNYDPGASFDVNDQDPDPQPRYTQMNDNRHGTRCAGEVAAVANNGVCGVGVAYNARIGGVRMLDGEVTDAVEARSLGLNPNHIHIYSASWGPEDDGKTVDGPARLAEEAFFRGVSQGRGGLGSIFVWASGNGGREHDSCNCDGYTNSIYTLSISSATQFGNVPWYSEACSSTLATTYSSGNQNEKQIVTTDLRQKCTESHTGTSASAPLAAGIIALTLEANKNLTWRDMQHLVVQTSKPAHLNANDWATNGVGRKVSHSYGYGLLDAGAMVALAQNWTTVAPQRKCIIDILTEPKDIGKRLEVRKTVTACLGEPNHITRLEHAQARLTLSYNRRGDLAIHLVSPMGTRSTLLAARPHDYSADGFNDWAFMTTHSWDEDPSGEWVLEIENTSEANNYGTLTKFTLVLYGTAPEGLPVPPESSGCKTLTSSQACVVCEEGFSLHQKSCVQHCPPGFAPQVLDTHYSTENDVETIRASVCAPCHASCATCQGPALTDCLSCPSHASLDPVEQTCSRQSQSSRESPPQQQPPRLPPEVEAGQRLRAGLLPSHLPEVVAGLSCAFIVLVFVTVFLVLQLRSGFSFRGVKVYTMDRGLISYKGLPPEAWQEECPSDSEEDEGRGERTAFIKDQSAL

Sequence | furin cleavage Z-score (7.5 min) | furin cleavage Z-score (15 min) | furin cleavage Z-score (30 min)
CASTHCSAHLAGNASASA [HC2515] | 0.673 (inactive) | 1.32 | -0.709 (inactive)
CALARRQRRHAGNASASA [FS-266] | 7.59 (active) | 7.8 (active) | 6.43 (active)
CAAVCTRGVAAGNASASA [HC752] | 0.499 (inactive) | 0.0628 (inactive) | 1.04
CARSYRDSGIAGNASASA [FS-2463] | 0.464 (inactive) | 1.76 | -0.62 (inactive)
CAASSREIRQAGNASASA [FS-1446] | 0.448 (inactive) | 1.14 | 0.453 (inactive)
CASNSLLRHHAGNASASA [HC1384] | 0.356 (inactive) | -0.0116 (inactive) | 0.517 (inactive)
CARSYRIVRTAGNASASA [FS-1934] | 5.65 (active) | 7.17 (active) | 7.79 (active)
CAASSRWRRHAGNASASA [FS-117] | 6.7 (active) | 5.67 (active) | 5.46 (active)
CASASRNRRHAGNASASA [FS-1276] | 12.5 (active) | 11.1 (active) | 8.5 (active)
CANIRTGVRTAGNASASA [HC799] | -0.448 (inactive) | -0.243 (inactive) | -0.393 (inactive)
CAREMRALACAGNASASA [FS-2917] | 0.375 (inactive) | -0.261 (inactive) | 0.24 (inactive)
CATTYCSGSWAGNASASA [HC1869] | -2.31 (inactive) | -0.739 (inactive) | -0.526 (inactive)
